# Assay results reported in PubChem BioAssay (Tox21).
# Values joined by “and” are separate entries in the source; they are usually repeats but may differ in a detail not shown here. Equal values may be shown once. Records with an inconclusive call do not appear. Entries that show only a call come without a potency. Values without a mark were called inactive. Active and inactive are the calls of the source. Calls follow the shape of the dose curve; as a rule, active = well fitted curve in the direction sought with a large enough effect in the repeat runs; inconclusive = weak or mixed curves; inactive = no such curve, though single readings can be large; an effect the other way counts as inactive or inconclusive.
# Experiments:
# [1] = target: Cytochrome P450 2C19 (Homo sapiens) (UniProt P33261); test: Cytochrome P450 Family 2 Subfamily C Member 19 (CYP2C19) small molecule antagonists: luciferase reporter qHTS assay (AID 1671197); also: nearly all actives have a fitted effect of over 65% in size; as to activity change, negative = inhibition: series mostly up to about 120 µM
# Outline: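 Relative luminescence units recorded 20 min after the detection reagent stopped a 1 h, 37C CYP2C19 reaction on proluciferin substrate, which was started by NADPH regeneration following 10 min room-temperature compound preincubation; ketoconazole positive control.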
# [2] = target: Cytochrome P450 2C9 (Homo sapiens) (UniProt P11712); test: Cytochrome P450 Family 2 Subfamily C Member 9 (CYP2C9) small molecule antagonists: luciferase reporter qHTS assay (AID 1671198); also: nearly all actives have a fitted effect of over 50% in size; as to activity change, negative = inhibition: series mostly up to about 120 µM
# Outline: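 Enzyme-substrate mix preincubated with compound 10 min at room temperature; reaction started with NADPH regeneration solution, 1 h 37C. Luminescent luciferin product read after 20 min detection reagent.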
# [3] = target: Cytochrome P450 1A2 (Homo sapiens) (UniProt P05177); test: Cytochrome P450 Family 1 Subfamily A Member 2 (CYP1A2) small molecule antagonists: luciferase reporter qHTS assay (AID 1671199); also: nearly all actives have a fitted effect of over 50% in size; as to activity change, negative = inhibition: series mostly up to about 120 µM
# Outline: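 Quantitative high-throughput format using the P450-Glo CYP1A2 system. Reaction initiated by NADPH regeneration solution, 1 h at room temperature, then stopped with detection reagent; luminescence measured 20 min later.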
# [4] = target: Voltage-gated inwardly rectifying potassium channel KCNH2 (Homo sapiens) (UniProt Q12809); test: Human Ether-a-go-go-Related Gene (hERG) channel small molecule antagonists: fluorescence cell-based qHTS assay (AID 1671200); also: nearly all actives have a fitted effect of over 50% in size;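 as to activity change, negative = inhibition: hERG-expressing U2OS cells given a thallium stimulus after FluxOR II dye loading; series mostly up to about 77 µM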
# Outline: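 Thallium served as the potassium surrogate; its influx into dye-loaded U2OS cells carrying the channel was measured by fluorescence over 2 min.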
# [5] = target: Cytochrome P450 3A4 (Homo sapiens) (UniProt P08684); test: Cytochrome P450 Family 3 Subfamily A Member 4 (CYP3A4) small molecule antagonists: luciferase reporter qHTS assay (AID 1671201); also: nearly all actives have a fitted effect of over 50% in size; as to activity change, negative = inhibition: series mostly up to about 120 µM
# Outline: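 Relative luminescence units after 20 min with luciferin detection reagent served as read-out. Beforehand, CYP3A4 turned over a proluciferin substrate for 1 h at room temperature with NADPH regeneration, following 10 min compound preincubation.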
# Potency is read from the fitted curve at half-maximal effect.
# Sequence of Cytochrome P450 2C9 (Homo sapiens) (P11712 whole entry, looked up): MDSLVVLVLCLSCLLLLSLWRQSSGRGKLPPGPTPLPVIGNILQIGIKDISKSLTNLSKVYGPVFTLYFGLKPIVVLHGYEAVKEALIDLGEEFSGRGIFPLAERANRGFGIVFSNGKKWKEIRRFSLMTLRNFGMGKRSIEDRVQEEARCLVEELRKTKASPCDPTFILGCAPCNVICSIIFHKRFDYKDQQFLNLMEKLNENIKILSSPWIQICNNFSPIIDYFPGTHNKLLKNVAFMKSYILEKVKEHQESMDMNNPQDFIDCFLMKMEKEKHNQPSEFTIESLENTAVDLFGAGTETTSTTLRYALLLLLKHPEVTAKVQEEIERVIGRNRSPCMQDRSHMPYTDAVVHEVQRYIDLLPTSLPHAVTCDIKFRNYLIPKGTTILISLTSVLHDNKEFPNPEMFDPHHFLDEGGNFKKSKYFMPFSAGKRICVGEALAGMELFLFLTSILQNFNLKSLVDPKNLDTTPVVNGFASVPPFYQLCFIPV
# Sequence of Cytochrome P450 3A4 (Homo sapiens) (P08684 whole entry, looked up): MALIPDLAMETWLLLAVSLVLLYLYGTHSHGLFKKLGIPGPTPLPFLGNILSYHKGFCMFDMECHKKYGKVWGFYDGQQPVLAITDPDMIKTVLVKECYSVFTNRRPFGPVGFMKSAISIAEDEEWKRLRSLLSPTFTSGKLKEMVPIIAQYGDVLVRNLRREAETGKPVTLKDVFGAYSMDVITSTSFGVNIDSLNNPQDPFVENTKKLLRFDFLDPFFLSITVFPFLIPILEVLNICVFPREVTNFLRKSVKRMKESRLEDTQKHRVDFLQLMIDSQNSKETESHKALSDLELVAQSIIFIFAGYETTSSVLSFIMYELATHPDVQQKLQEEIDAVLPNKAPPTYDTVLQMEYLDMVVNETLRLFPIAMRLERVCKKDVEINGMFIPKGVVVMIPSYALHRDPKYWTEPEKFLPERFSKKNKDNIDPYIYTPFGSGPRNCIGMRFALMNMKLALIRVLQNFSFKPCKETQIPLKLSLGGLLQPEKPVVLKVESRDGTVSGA
# Sequence of Cytochrome P450 1A2 (Homo sapiens) (P05177 whole entry, looked up): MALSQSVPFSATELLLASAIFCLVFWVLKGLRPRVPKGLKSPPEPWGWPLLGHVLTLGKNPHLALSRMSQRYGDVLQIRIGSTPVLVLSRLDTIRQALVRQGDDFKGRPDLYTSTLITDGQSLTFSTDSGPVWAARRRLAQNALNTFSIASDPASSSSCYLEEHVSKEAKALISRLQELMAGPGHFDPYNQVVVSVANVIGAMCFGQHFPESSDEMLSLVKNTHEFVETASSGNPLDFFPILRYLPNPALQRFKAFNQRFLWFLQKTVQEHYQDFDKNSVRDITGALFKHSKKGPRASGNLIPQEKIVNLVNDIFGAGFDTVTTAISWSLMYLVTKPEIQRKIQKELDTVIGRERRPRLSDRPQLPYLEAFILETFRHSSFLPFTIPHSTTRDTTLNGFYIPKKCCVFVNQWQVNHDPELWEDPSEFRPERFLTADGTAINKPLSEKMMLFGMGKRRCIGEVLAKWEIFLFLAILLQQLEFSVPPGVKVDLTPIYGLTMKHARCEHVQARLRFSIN
# Sequence of Voltage-gated inwardly rectifying potassium channel KCNH2 (Homo sapiens) (Q12809 whole entry, looked up): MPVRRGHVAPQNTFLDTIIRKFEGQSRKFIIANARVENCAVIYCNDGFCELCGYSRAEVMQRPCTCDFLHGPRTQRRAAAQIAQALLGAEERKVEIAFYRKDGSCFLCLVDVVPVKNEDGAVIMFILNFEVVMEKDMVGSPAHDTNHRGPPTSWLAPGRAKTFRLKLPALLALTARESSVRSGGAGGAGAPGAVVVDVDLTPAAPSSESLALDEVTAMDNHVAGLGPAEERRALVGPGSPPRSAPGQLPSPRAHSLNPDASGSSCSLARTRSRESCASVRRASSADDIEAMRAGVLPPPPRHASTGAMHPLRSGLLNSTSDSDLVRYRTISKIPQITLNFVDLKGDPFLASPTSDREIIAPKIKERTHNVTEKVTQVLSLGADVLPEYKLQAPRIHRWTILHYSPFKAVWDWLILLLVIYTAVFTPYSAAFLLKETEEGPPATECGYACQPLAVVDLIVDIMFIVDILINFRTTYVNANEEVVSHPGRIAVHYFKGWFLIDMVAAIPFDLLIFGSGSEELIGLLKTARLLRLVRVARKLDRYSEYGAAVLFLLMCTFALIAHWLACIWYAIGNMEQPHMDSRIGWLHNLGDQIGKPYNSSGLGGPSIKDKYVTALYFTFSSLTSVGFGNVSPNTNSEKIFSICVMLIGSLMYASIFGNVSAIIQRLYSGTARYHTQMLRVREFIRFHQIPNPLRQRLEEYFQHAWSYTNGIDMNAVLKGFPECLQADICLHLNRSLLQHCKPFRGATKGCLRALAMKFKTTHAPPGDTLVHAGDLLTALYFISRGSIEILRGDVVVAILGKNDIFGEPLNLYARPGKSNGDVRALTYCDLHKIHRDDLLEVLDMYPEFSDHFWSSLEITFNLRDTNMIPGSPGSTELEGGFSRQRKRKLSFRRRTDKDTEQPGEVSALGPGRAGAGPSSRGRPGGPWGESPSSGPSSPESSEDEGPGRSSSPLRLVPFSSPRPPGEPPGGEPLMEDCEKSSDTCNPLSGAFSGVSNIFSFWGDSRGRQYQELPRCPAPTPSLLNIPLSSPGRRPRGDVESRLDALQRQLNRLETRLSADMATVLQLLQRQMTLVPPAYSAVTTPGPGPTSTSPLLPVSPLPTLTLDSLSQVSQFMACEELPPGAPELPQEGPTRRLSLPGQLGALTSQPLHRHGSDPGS
# Sequence of Cytochrome P450 2C19 (Homo sapiens) (P33261 whole entry, looked up): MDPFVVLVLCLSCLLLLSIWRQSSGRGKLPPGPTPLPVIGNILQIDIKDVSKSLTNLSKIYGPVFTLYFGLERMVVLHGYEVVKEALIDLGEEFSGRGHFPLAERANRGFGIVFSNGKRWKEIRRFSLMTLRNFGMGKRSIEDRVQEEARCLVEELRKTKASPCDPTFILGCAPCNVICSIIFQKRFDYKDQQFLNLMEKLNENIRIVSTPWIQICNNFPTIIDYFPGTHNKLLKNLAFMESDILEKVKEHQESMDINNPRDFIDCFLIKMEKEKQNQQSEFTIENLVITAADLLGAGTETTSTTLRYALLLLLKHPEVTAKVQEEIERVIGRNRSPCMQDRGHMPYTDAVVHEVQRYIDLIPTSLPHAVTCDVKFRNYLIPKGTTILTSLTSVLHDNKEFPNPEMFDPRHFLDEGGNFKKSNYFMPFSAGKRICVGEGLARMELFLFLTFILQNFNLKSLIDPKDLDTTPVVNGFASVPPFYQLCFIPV
smiles,measurement,setting,value
Clc1sc(Cl)c(Cl)c1Cl,Potency,[1],inactive
same,Potency,[2],inactive
same,Potency,[3],inactive
same,Potency,[4],inactive
same,Potency,[5],inactive
OC/C=C/CO,Potency,[1],inactive
same,Potency,[2],inactive
same,Potency,[3],inactive
same,Potency,[4],inactive
same,Potency,[5],inactive
Cc1cc(-c2ccc(N=Nc3cc(S(=O)(=O)O)c4ccccc4c3N)c(C)c2)ccc1N=Nc1cc(S(=O)(=O)O)c2ccccc2c1N,Potency,[1],inactive
same,Potency,[2],inactive
same,Potency,[3],inactive
same,Potency,[4],19.6 µM (active)
same,Potency,[5],inactive
Cc1ccc(C(=O)O)cc1,Potency,[1],inactive
same,Potency,[2],inactive
same,Potency,[3],inactive
same,Potency,[4],inactive
same,Potency,[5],inactive
CCCNCCC,Potency,[1],inactive
same,Potency,[2],inactive
same,Potency,[3],inactive
same,Potency,[4],inactive
same,Potency,[5],inactive
C[C@H]1NCc2cc(-c3ccc4c(=O)c(C(=O)O)cn(C5CC5)c4c3OC(F)F)ccc21,"activity change, negative = inhibition",[1],-6.59% [at 23.6 µM]
same,"activity change, negative = inhibition",[2],0.717% [at 23.6 µM]
same,"activity change, negative = inhibition",[3],13.9% [at 23.6 µM]
same,"activity change, negative = inhibition",[4],-3.88% [at 15.8 µM]
same,"activity change, negative = inhibition",[5],10.5% [at 23.6 µM]
CC(=O)CC(=O)Nc1ccc(S(=O)(=O)O)cc1,Potency,[1],inactive
same,Potency,[2],inactive
same,Potency,[3],inactive
same,Potency,[4],inactive
same,Potency,[5],inactive
CC1(C)CCC[C@]2(C)[C@H]3CCO[C@]3(C)CC[C@@H]12,Potency,[1],inactive
same,Potency,[2],inactive
same,Potency,[3],inactive
same,Potency,[4],inactive
same,Potency,[5],inactive
OC[C@@H](O)[C@@H](O)CO,Potency,[1],inactive
same,Potency,[2],inactive
same,Potency,[3],inactive
same,Potency,[4],inactive
same,Potency,[5],inactive
O=[N+]([O-])c1cccc(C(F)(F)F)c1,Potency,[1],inactive
same,Potency,[2],inactive
same,Potency,[3],inactive
same,Potency,[4],inactive
same,Potency,[5],inactive
C=C(CC)C(=O)c1ccc(OCC(=O)O)c(Cl)c1Cl,Potency,[1],inactive
same,Potency,[2],8.88 µM (active) and 5.49 µM (active)
same,Potency,[3],inactive
same,Potency,[4],inactive
same,Potency,[5],inactive
c1cnccn1,Potency,[1],inactive
same,Potency,[2],inactive
same,Potency,[3],36.8 µM (active)
same,Potency,[4],inactive
same,Potency,[5],inactive
O=S(=O)(O)c1ccc(Nc2nc(Nc3ccc(/C=C/c4ccc(Nc5nc(Nc6ccc(S(=O)(=O)O)cc6)nc(N(CCO)CCO)n5)cc4S(=O)(=O)O)c(S(=O)(=O)O)c3)nc(N(CCO)CCO)n2)cc1,Potency,[1],inactive
same,Potency,[2],inactive
same,Potency,[3],inactive
same,Potency,[4],inactive
same,Potency,[5],inactive
CN(C)C(=O)COC(=O)Cc1ccc(OC(=O)c2ccc(N=C(N)N)cc2)cc1,Potency,[1],inactive
same,Potency,[2],inactive
same,Potency,[3],inactive
same,Potency,[4],inactive
same,Potency,[5],inactive
CCCC(=O)OCCc1ccccc1,Potency,[1],inactive
same,Potency,[2],inactive
same,Potency,[3],inactive
same,Potency,[4],inactive
same,Potency,[5],inactive
O=c1[nH]c(=O)n([C@H]2C[C@H](O)[C@@H](CO)O2)cc1F,Potency,[1],inactive
same,Potency,[2],inactive
same,Potency,[3],inactive
same,Potency,[4],inactive
same,Potency,[5],inactive
O=C(c1ccc(O)c(O)c1)c1ccc(O)cc1O,Potency,[1],17.8 µM (active)
same,Potency,[2],inactive
same,Potency,[3],31.7 µM (active)
same,Potency,[4],inactive
same,Potency,[5],5.63 µM (active)
COC(=O)Nc1nc2ccc(C(=O)c3ccccc3)cc2[nH]1,Potency,[1],inactive
same,Potency,[2],inactive
same,Potency,[3],12.9 µM (active)
same,Potency,[4],inactive
same,Potency,[5],inactive
COc1ccc(NC(=O)CC(C)=O)cc1,Potency,[1],inactive
same,Potency,[2],inactive
same,Potency,[3],25.2 µM (active)
same,Potency,[4],inactive
same,Potency,[5],inactive
Cc1cc(-n2nc3ccc(Cl)cc3n2)c(O)c(C(C)(C)C)c1,Potency,[1],inactive
same,Potency,[2],inactive
same,Potency,[3],inactive
same,Potency,[4],inactive
same,Potency,[5],inactive
Cc1cc(C(C#N)c2ccc(Cl)cc2)c(Cl)cc1NC(=O)c1cc(I)cc(I)c1O (stereo not given),Potency,[1],8.71 µM (active)
same,Potency,[2],17.4 µM (active)
same,Potency,[3],inactive
same,Potency,[4],inactive
same,Potency,[5],inactive
O=C(O)c1cc(N=Nc2ccc([N+](=O)[O-])cc2)ccc1O,Potency,[1],39.2 µM (active)
same,Potency,[2],34.9 µM (active)
same,Potency,[4],inactive
C/C=C/C=C/COC(=O)C(C)C,Potency,[1],79.6 µM (active)
same,Potency,[2],63.3 µM (active)
same,Potency,[3],35.6 µM (active)
same,Potency,[4],inactive
same,Potency,[5],28.3 µM (active)
OC1CCCc2ccccc21 (stereo not given),Potency,[1],inactive
same,Potency,[2],inactive
same,Potency,[4],inactive
same,Potency,[5],inactive
O=C(/C=C/c1ccccc1)OC/C=C/c1ccccc1,Potency,[1],35.6 µM (active)
same,Potency,[2],31.7 µM (active)
same,Potency,[3],28.3 µM (active)
same,Potency,[5],inactive
CC(C)=CCC1=C(O)c2ccccc2C(=O)C1=O,Potency,[1],28.1 µM (active)
same,Potency,[2],31.6 µM (active)
same,Potency,[3],11.2 µM (active)
same,Potency,[4],inactive
same,Potency,[5],inactive
COC(=O)c1ccccc1OC,Potency,[1],inactive
same,Potency,[2],inactive
same,Potency,[3],25.2 µM (active)
same,Potency,[4],inactive
same,Potency,[5],inactive
Cc1c(C)c([N+](=O)[O-])c(C(C)(C)C)c([N+](=O)[O-])c1C,Potency,[1],28.3 µM (active)
same,Potency,[2],35.6 µM (active)
same,Potency,[3],20 µM (active)
same,Potency,[5],inactive
